Measured values published in PubChem BioAssay (EPA / NIEHS).
Results filed as inconclusive are left out. Calls of active or inactive are those of the source. Rule for the calls, unless noted: active = hit-call score of the fitted dose curve at least 0.9, where 1 is the maximum; inactive = score below 0.9.

Experiments:
[1] = target: Glucocorticoid receptor (Homo sapiens) (UniProt P04150); test: ATG_GR_TRANS: Attagene TRANS-FACTORIAL HepG2 Assay for human Glucocorticoid Receptor (GR) (AID 2282978; active = hit-call score of the fitted dose curve at least 0.9, where 1 is the maximum;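 note: activators score as hits since higher reporter transcript over DMSO is fitted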); conditions: HepG2 Attagene TRANS GR reporter, mRNA transcription
In short: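 Exogenous NR-GAL4 fusion activity was assessed through induced GAL4-UAS reporter transcripts in transfected human HepG2 cells, quantified after 24 h by RT-PCR and fluorescent capillary electrophoresis with DMSO as baseline.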

[2] = target: Bile acid receptor (Homo sapiens) (UniProt Q96RI1); test: ATG_FXR_TRANS: Attagene TRANS-FACTORIAL HepG2 Assay for Farnesoid X Receptor (FXR) (AID 2282979; active = hit-call score of the fitted dose curve at least 0.9, where 1 is the maximum;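 note: hits raise reporter mRNA above DMSO so AC50 marks FXR activation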); conditions: HepG2 Attagene TRANS FXR-GAL4 reporter transcription
In short: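 Read-out: fluorescent reporter transcripts quantified by capillary electrophoresis after RT-PCR of total RNA. Source cells were HepG2 transiently carrying chimeric NR-GAL4 plus GAL4-UAS reporter units, dosed 24 h. Activity fitted upward relative to DMSO baseline.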

[3] = target: Oxysterols receptor LXR-alpha (Homo sapiens) (UniProt Q13133); test: ATG_LXRa_TRANS: Attagene TRANS-FACTORIAL HepG2 Assay for human Liver X Receptor alpha (LXRa) (AID 2282980; active = hit-call score of the fitted dose curve at least 0.9, where 1 is the maximum); conditions: HepG2 Attagene TRANS reporter, LXRa transactivation
In short: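 Read-out: reporter transcript levels by RT-PCR plus capillary electrophoresis, fluorescence intensity. Transiently transfected HepG2, exogenous NR-GAL4 chimera, GAL4-UAS reporters; 24 h compound exposure. Activity = increase over DMSO negative control.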

[4] = target: Oxysterols receptor LXR-beta (Homo sapiens) (UniProt P55055); test: ATG_LXRb_TRANS: Attagene TRANS-FACTORIAL HepG2 Assay for human Liver X Receptor beta (LXRb) (AID 2282981; active = hit-call score of the fitted dose curve at least 0.9, where 1 is the maximum); conditions: HepG2 Attagene TRANS GAL4-LXRb reporter, mRNA
In short: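 HepG2 cells transiently transfected with multiple reporter transcription units carrying chimeric NR-Gal4 proteins acting on GAL4-UAS reporters; compound exposure 24 h. Reporter mRNA quantified by RT-PCR, 6-FAM labelling, HpaI digestion and capillary electrophoresis; gain of signal versus DMSO.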

[5] = ATG_M_06_TRANS: Attagene TRANS-FACTORIAL HepG2 Assay for M06 Transcription Factor (Internal Marker) (AID 2282983; active = hit-call score of the fitted dose curve at least 0.9, where 1 is the maximum); conditions: HepG2 Attagene TRANS M06 internal marker reporter
In short: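 After a 24 h chemical treatment of transfected HepG2, RNA underwent DNase I treatment, reverse transcription and reporter-specific PCR; labelled, HpaI-digested products were sized by capillary electrophoresis. Signal increase relative to DMSO defined activity.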

[6] = ATG_M_32_TRANS: Attagene TRANS-FACTORIAL HepG2 Assay for M32 Transcription Factor (Internal Marker) (AID 2282984; active = hit-call score of the fitted dose curve at least 0.9, where 1 is the maximum;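 note: transcript level of a background control reporter unit measured by RT-PCR and capillary electrophoresis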); conditions: HepG2 Attagene TRANS M32 internal marker reporter
In short: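 HepG2 cells transiently transfected with multiple GAL4-UAS reporter transcription units, dosed for 24 hours; reporter mRNA quantified by RT-PCR, 6-FAM primer extension, HpaI digestion and capillary electrophoresis. Gain-of-signal fitted versus DMSO baseline; internal background-control marker.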

[7] = target: Nuclear receptor subfamily 4 group A member 2 (Homo sapiens) (UniProt P43354); test: ATG_NURR1_TRANS: Attagene TRANS-FACTORIAL HepG2 Assay for human Nuclear Receptor Related Protein 1 (NURR1) (AID 2282985; active = hit-call score of the fitted dose curve at least 0.9, where 1 is the maximum); conditions: HepG2 Attagene TRANS reporter, mRNA readout
In short: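 HepG2 cells transiently transfected with GAL4-UAS reporter units and chimeric NR-Gal4 constructs; chemical exposure 24 h. Reporter mRNA quantified by RT-PCR, fluorescent labelling and capillary electrophoresis; gain of signal fitted relative to DMSO baseline.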

[8] = target: Transcriptional activator Myb (Homo sapiens) (UniProt P10242); test: ATG_Myb_CIS: Attagene CIS-FACTORIAL HepG2 Assay for human Myeloblastosis (Myb) Proto-Oncogene Transcription Factor (AID 2282986); conditions: HepG2 Attagene CIS-FACTORIAL Myb reporter transcription; actives raise or lower the signal
In short: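 In this HepG2 transient-transfection format, cis-regulated reporter mRNA is quantified 24 h post-dosing by RT-PCR with capillary electrophoresis, fitted bidirectionally to DMSO baseline.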

[9] = target: Nuclear respiratory factor 1 (Homo sapiens) (UniProt Q16656); test: ATG_NRF1_CIS: Attagene CIS-FACTORIAL HepG2 Assay for human Nuclear Respiratory Factor 1 (NRF1) Orphan Gene (AID 2282987); conditions: HepG2 NRF1 cis-element reporter, Attagene multiplex; actives raise or lower the signal
In short: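 Using DMSO as baseline, gain- or loss-of-signal was fitted for reporter mRNA levels in HepG2 cells transiently transfected with cis-regulated reporter units. Samples were taken 24 h after dosing and read by RT-PCR with capillary electrophoresis.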

[10] = ATG_NFI_CIS: Attagene CIS-FACTORIAL HepG2 Assay for human Nuclear Factor I (NFI) (AID 2282989); conditions: HepG2 cis-regulatory reporter, NFI response element transcription; actives raise or lower the signal
In short: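 Reporter transcripts were measured by RT-PCR with fluorescent primer extension and capillary electrophoresis 24 h post-treatment. HepG2 cells carried transiently transfected cis-regulated reporter constructs reporting endogenous factor activity; gain or loss fitted against DMSO baseline.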

[11] = ATG_NF_kB_CIS: Attagene CIS-FACTORIAL HepG2 Assay for human Nuclear Factor Kappa B (NF-kB) (AID 2282991); conditions: HepG2 Attagene cis-factorial NF-kB reporter mRNA; actives raise or lower the signal
In short: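 Endpoint from a 52-component multiplexed HepG2 reporter panel: cis-regulated transcription units transiently transfected, 24 h dosing, reporter mRNA quantified by RT-PCR and capillary electrophoresis, scored as increase or decrease against DMSO.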

[12] = ATG_Oct_MLP_CIS: Attagene CIS-FACTORIAL HepG2 Assay for human Octamer-Binding Transcription Factor (Oct) (AID 2282993); conditions: HepG2 Attagene cis-factorial Oct reporter, mRNA; actives raise or lower the signal
In short: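 Readout is reporter transcript level from RT-PCR with fluorescent primer extension and capillary electrophoresis, fitted in both directions against DMSO. Transfected HepG2 reporter units report endogenous factor activity after 24 h dosing.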

[13] = target: Cellular tumor antigen p53 (Homo sapiens) (UniProt P04637); test: ATG_p53_CIS: Attagene CIS-FACTORIAL HepG2 Assay for human p53 Transcription Factor (AID 2282994); conditions: HepG2 p53 cis-element reporter, Attagene mRNA; actives raise or lower the signal
In short: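 Using HepG2 hepatoma cells carrying cis-acting multiplexed reporters, mRNA induction is detected after a 24 h exposure. Gain- and loss-of-signal responses are fitted relative to DMSO-treated cells.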

[14] = BSK_3C_TissueFactor: BioMAP Diversity Plus: 3C Assay for Tissue Factor Biomarker Activity (AID 2282997); conditions: BioMAP 3C HUVEC, tissue factor biomarker readout; actives raise or lower the signal
In short: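 Human vascular primary cells (umbilical vein endothelium) received test chemical; Tissue Factor was determined by ELISA at 24 h, and both gain and loss of signal versus DMSO were fitted.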

[15] = BSK_3C_uPAR: BioMAP Diversity Plus: 3C Assay for Urokinase-type plasminogen activator receptor (uPAR) Biomarker Activity (AID 2282998); conditions: BioMAP 3C HUVEC, uPAR biomarker ELISA; actives raise or lower the signal
In short: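 Cell-surface uPAR on HUVEC (3C system) read by ELISA at 24 h post-treatment, with DMSO as baseline and fitting in both directions. Parallel cultures stained with SRB to flag overt cytotoxicity.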

[16] = BSK_3C_VCAM1: BioMAP Diversity Plus: 3C Assay for Vascular cell adhesion molecule 1 (VCAM1) Biomarker Activity (AID 2282999); conditions: BioMAP 3C HUVEC, VCAM1 ELISA, cytokine-stimulated; actives raise or lower the signal
In short: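 Human umbilical vein endothelial cells were dosed with compound for 24 h, after which cell-surface VCAM-1 was quantified by ELISA. Bidirectional curve fitting used DMSO as negative control and activity baseline.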

[17] = target: Hepatocyte nuclear factor 4-alpha (Homo sapiens) (UniProt P41235); test: ATG_HNF4a_TRANS: Attagene TRANS-FACTORIAL HepG2 Assay for human Hepatocyte Nuclear Factor 4 alpha (HNF4a) (AID 2282982; active = hit-call score of the fitted dose curve at least 0.9, where 1 is the maximum); conditions: HepG2 HNF4a transactivation reporter, mRNA readout
In short: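 HepG2 cells transiently transfected with multiplexed GAL4-UAS reporter units responsive to chimeric NR-GAL4 proteins; compound exposure 24 h. Reporter mRNA quantified by RT-PCR, 6-FAM labelling, HpaI digestion and capillary electrophoresis; gain of signal versus DMSO baseline.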

[18] = target: Myc proto-oncogene protein (Homo sapiens) (UniProt P01106); test: ATG_Myc_CIS: Attagene CIS-FACTORIAL HepG2 Assay for human Myelocytomatosis (Myc) Proto-Oncogene Transcription Factor (AID 2282990); conditions: HepG2, Attagene cis-reporter transcription factor activity; actives raise or lower the signal
In short: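 DMSO-normalised, bidirectionally fitted reporter mRNA signal. HepG2 cells transfected with cis reporter constructs, treated 24 h; transcripts detected by RT-PCR, 6-FAM primer extension and CE.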

[19] = ATG_NRF2_ARE_CIS: Attagene CIS-FACTORIAL HepG2 Assay for human Nuclear Factor Erythroid 2 Related Factor 2 (NFR2) response to Antioxidant Response Elements (ARE) (AID 2282992); conditions: HepG2 Attagene ARE/NRF2 reporter, transcription factor activity; actives raise or lower the signal;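 for AC50: reporter mRNA level measured by RT-PCR and capillary electrophoresis fluorescence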
In short: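 Cis-factorial assay: transfected HepG2 reporter library, 24 h dosing, mRNA readout via RT-PCR/CE; DMSO-referenced bidirectional analysis.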

Measured: AC50

Sequence of Glucocorticoid receptor (Homo sapiens) (P04150 whole entry, looked up, the tested form may be a part): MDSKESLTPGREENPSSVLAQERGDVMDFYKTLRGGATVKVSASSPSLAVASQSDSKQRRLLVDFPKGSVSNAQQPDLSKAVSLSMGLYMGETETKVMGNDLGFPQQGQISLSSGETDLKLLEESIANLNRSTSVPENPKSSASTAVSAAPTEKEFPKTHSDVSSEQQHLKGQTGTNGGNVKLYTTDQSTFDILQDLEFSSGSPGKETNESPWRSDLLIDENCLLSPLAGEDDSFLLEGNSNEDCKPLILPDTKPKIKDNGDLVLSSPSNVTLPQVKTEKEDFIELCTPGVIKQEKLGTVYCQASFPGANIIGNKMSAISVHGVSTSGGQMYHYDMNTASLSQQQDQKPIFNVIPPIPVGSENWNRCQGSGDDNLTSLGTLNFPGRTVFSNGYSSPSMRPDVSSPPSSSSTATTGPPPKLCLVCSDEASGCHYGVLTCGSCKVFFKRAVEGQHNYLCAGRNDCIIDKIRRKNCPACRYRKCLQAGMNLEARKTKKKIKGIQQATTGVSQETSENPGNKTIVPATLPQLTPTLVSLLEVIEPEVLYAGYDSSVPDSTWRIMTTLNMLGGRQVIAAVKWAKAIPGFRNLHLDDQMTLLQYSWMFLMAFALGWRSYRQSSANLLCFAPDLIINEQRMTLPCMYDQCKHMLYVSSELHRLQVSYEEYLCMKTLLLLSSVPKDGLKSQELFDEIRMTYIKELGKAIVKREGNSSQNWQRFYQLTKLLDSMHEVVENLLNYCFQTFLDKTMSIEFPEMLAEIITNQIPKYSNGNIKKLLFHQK
Sequence of Transcriptional activator Myb (Homo sapiens) (P10242 whole entry, looked up): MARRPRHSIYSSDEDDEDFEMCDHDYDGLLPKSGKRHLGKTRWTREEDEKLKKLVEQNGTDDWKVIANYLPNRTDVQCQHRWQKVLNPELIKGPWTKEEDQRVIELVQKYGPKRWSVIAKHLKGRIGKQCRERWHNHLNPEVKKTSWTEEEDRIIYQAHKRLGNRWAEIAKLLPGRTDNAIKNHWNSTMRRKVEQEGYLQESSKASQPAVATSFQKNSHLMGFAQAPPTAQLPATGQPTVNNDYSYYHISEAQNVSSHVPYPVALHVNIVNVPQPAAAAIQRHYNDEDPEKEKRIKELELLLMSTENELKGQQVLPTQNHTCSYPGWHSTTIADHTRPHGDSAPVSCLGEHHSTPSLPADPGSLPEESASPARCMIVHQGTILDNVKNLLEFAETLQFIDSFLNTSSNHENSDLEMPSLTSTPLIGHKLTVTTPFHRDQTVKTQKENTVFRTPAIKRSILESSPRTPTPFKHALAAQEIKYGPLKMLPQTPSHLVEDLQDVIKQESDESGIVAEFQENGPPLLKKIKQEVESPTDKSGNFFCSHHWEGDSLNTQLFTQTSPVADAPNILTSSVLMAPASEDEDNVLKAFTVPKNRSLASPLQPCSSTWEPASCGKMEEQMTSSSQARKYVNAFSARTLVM
Sequence of Oxysterols receptor LXR-alpha (Homo sapiens) (Q13133 whole entry, looked up, the tested form may be a part): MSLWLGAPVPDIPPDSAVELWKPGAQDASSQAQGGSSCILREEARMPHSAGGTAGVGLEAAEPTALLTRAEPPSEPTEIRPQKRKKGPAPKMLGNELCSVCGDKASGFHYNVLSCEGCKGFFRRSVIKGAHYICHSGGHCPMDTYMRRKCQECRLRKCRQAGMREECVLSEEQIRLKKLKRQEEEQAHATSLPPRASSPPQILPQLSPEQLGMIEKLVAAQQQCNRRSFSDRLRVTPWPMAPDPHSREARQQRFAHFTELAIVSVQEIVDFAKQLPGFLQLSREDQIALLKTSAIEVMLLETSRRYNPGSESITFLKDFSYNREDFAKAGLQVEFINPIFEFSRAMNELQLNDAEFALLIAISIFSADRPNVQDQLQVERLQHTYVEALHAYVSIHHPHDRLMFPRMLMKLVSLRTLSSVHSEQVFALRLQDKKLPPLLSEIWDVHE
Sequence of Oxysterols receptor LXR-beta (Homo sapiens) (P55055 whole entry, looked up, the tested form may be a part): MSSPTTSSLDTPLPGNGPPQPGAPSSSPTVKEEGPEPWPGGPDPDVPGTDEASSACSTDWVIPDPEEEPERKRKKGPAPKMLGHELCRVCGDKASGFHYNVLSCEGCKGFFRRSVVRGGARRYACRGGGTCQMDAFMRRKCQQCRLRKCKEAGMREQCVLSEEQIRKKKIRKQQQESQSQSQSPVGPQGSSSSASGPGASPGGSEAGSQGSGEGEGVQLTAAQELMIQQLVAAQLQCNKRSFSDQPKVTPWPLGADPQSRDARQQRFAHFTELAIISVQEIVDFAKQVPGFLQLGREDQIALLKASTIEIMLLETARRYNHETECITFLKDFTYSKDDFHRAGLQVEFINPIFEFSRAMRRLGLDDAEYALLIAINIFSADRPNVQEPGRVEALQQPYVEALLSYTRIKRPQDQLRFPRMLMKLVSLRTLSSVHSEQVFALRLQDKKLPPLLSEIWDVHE
Sequence of Cellular tumor antigen p53 (Homo sapiens) (P04637 whole entry, looked up): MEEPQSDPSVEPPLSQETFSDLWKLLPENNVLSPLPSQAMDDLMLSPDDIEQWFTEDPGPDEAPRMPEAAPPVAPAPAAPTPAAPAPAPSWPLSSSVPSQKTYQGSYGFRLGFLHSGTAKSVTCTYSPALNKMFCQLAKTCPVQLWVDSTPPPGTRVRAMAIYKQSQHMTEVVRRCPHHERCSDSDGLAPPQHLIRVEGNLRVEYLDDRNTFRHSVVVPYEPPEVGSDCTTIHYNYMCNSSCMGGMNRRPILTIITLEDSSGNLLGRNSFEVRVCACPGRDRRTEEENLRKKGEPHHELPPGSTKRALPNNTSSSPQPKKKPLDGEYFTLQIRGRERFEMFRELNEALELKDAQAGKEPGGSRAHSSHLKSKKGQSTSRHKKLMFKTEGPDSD
Sequence of Bile acid receptor (Homo sapiens) (Q96RI1 whole entry, looked up, the tested form may be a part): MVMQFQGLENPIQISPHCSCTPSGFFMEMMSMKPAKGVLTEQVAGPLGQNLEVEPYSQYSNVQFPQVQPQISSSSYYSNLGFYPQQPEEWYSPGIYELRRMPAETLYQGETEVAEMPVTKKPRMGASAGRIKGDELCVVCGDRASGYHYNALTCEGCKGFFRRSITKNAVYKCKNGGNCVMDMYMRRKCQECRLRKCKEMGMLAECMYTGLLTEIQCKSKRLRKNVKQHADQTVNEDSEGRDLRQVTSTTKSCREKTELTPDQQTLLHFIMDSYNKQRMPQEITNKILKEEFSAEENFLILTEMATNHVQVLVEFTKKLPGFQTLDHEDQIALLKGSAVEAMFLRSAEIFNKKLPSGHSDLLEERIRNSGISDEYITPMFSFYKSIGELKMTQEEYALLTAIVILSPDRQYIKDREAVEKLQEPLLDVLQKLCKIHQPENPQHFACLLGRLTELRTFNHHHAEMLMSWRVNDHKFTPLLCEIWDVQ
Sequence of Nuclear respiratory factor 1 (Homo sapiens) (Q16656 whole entry, looked up): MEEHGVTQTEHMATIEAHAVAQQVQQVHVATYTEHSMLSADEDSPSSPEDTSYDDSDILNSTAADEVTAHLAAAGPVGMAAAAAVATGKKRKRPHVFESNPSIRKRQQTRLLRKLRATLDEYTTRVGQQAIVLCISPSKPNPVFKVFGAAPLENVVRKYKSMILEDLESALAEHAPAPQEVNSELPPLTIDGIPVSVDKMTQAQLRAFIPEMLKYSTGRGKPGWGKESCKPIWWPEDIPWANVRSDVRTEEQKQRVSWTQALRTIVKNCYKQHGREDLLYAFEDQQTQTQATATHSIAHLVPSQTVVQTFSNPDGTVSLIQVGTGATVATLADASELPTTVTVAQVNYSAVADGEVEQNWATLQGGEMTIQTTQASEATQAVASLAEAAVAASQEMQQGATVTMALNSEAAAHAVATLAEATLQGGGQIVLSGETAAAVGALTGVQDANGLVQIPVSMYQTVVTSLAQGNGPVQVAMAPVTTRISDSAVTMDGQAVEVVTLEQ
Sequence of Myc proto-oncogene protein (Homo sapiens) (P01106 whole entry, looked up): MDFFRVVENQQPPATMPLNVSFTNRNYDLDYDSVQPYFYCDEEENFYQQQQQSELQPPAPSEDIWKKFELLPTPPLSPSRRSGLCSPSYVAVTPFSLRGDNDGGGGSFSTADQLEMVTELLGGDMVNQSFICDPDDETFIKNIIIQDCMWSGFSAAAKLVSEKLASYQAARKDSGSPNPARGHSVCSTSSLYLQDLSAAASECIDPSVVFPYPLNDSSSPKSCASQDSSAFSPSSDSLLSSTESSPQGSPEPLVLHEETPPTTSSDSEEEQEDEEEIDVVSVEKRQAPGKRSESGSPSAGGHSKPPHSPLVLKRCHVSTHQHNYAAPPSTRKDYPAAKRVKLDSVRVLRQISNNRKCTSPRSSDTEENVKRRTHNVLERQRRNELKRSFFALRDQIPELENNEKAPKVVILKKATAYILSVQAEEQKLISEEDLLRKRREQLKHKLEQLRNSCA
Sequence of Hepatocyte nuclear factor 4-alpha (Homo sapiens) (P41235 whole entry, looked up, the tested form may be a part): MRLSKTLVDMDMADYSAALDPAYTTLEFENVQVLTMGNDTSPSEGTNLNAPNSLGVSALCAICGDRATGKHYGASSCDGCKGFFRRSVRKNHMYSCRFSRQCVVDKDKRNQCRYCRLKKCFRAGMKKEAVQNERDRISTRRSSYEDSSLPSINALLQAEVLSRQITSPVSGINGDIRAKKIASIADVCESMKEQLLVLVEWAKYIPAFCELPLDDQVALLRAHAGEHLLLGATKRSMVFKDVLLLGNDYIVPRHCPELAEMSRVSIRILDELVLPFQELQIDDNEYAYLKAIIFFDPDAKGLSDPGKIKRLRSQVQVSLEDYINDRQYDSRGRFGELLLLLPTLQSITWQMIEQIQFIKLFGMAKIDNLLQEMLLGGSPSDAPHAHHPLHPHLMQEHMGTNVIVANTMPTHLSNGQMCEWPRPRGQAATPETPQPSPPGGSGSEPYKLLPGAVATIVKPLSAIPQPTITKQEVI

O=C(O)C(F)(F)C(F)(F)C(F)(F)C(F)(F)C(F)(F)C(F)(F)C(F)F
not listed: [17] | [18] | [19]
inactive: all other assays above

CC(C)(C)c1cc(CCC(=O)NCCCCCCNC(=O)CCc2cc(C(C)(C)C)c(O)c(C(C)(C)C)c2)cc(C(C)(C)C)c1O
not listed: [6] | [18] | [19]
inactive: all other assays above

FC(F)(F)C(F)(F)C(F)(F)C(F)(F)C(F)(F)C(F)(F)CC[Si](Cl)(Cl)Cl
not listed: [3] | [6] | [17]
inactive: all other assays above

NCC(F)(F)C(F)(F)C(F)(F)C(F)(F)C(F)(F)C(F)(F)C(F)(F)C(F)(F)F
not listed: [4] | [17]
inactive: all other assays above

OCC(F)(F)C(F)(F)C(F)(F)C(F)(F)C(F)(F)C(F)(F)CO
not listed: [17] | [18]
inactive: all other assays above

CCC(Cc1c(I)cc(I)c(N)c1I)C(=O)O (stereo not given)
active: [19] 47 µM
not listed: [6] | [7] | [14] | [15] | [16] | [17] | [18]
inactive: all other assays above

F[Si-2](F)(F)(F)(F)F
not listed: [3] | [14] | [15] | [16]
inactive: all other assays above

CCN(CC)c1ccc(N=Nc2ccccc2)cc1
active: [9] 35.4 µM | [15] 20 µM | [16] 20 µM
not listed: [5] | [18] | [19]
inactive: all other assays above
